Among the data in PubChem BioAssay (NCI) are growth inhibition values, retold here.

SMILES strings stand for the structures. About 79,000 compounds went through this panel and 15% of them were active in at least one assay; those are over-represented in the sample as a whole. Unmarked numbers belong to inactive results. Calls of active or inactive are those of the source. No stated cut-off is given here; in the data, active means growth inhibition above about 70%; inactive means the rest.

Assay [1] is described as follows: NCI Yeast Anticancer Drug Screen. Data for the rad50 strain (AID 155).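 Further: 0% = growth of vehicle-only cultures of the same strain.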 The following applies: S. cerevisiae rad50 strain growth inhibition; at 50.0 µM; hits give high values. In outline:
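Yeast carrying a defined DNA repair defect were exposed to test compounds, and growth was compared with vehicle-treated controls to give percent inhibition.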

Assay [2] is described as follows: NCI Yeast Anticancer Drug Screen. Data for the mec2-1 strain (AID 157). Particulars: S. cerevisiae mec2-1 strain, at 50.0 µM, hits give high values. In outline: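 Each compound was tested on mec2-1 yeast, a strain altered in DNA damage repair or cell cycle control. Growth inhibition is reported relative to vehicle.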
Assay [3] in a line: NCI Yeast Anticancer Drug Screen. Data for the sgs1 mgt1 strain (AID 161).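 Further: 0% = growth of cultures given vehicle only.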 The following applies: S. cerevisiae sgs1 mgt1 strain, at 50.0 µM, hits give high values. In outline:
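Mutant yeast exposed to compound; growth scored against vehicle-only wells.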

The nature of assay [4]: NCI Yeast Anticancer Drug Screen. Data for the cln2 rad14 strain (AID 165).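 Further: 0% = growth equal to vehicle treated cultures.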 Particulars: S. cerevisiae cln2 rad14 strain, at 50.0 µM, hits give high values. Put shortly:
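Test compounds were added to cln2 rad14 yeast cultures; inhibition of growth was then determined by comparison with vehicle treatment.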

Assay [5] can be described thus: NCI Yeast Anticancer Drug Screen. Data for the bub3 strain (AID 167). The following applies: S. cerevisiae bub3 mutant strain, at 50.0 µM, hits give high values. In outline: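 Compounds were applied to a genetically altered yeast strain carrying a cell-cycle control defect. Growth inhibition was scored against vehicle-treated controls.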
The nature of assay [6]: NCI Yeast Anticancer Drug Screen. Data for the mlh1 rad18 strain (AID 175). Particulars: S. cerevisiae mlh1 rad18 strain growth inhibition; at 50.0 µM; hits give high values. In outline: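 Inhibition values reflect reduced growth of mutant yeast versus vehicle-treated controls following compound exposure; the mutations affect DNA damage repair.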

For the compound `CCCCCCCCCCCCCCCc1cc(O)ccc1N=O`, the growth inhibition in assay [1] was -3.8%; in assay [2], -16.5%; in assay [3], -8.3%; in assay [4] it was -3.45%; in assay [5] it was -1.05%; in assay [6], -11.7%.
As for `CC(=O)c1cccc(NC(=O)c2c(Br)c(Br)c(Br)c(Br)c2C(=O)O)c1`, the growth inhibition in assay [1] was -7.25%; in assay [2] it was -12.6%; in assay [3], 2.95%; in assay [4], 0.2%; in assay [5] it was -0.25%; in assay [6] it was -3.1%.
Consider `CC(C)CCc1n[nH]c(=O)n1/N=C\c1ccccc1`, for which the growth inhibition in assay [1] is -4.25%; in assay [2] it was -9.35%; in assay [3], -0.05%; in assay [4], -10.6%; in assay [5] it was 19.1%; in assay [6], 26.6%.
For `COc1ccc(Cl)cc1[N+](=O)[O-]`, the growth inhibition is 27.6% in assay [1]; 3.15% in assay [2]; -3.85% in assay [3]; 9.5% in assay [4]; 13.6% in assay [5]; 18.2% in assay [6].
On to `O=C1O/C(=C/c2ccc(O)cc2)c2ccccc21`, for which the growth inhibition in assay [1] was 0.9%; in assay [2] it was -26.9%; in assay [3], -4.1%; in assay [4], -15.1%; in assay [5] it was 6.9%; in assay [6], -11.4%.
As for `CC1(C)COCOC1c1ccccc1` (stereo not given), the growth inhibition was -6.2% in assay [1]; 11.3% in assay [2]; -21.4% in assay [3]; -11.8% in assay [4]; -1% in assay [5]; 6.4% in assay [6].
Turning to `CCCCCCCc1c(C)c2ccc(OC)cc2[nH]c1=O`, the growth inhibition in assay [1] was -9.8%; in assay [2], -29.1%; in assay [3] it was -5.8%; in assay [4] it was -5%; in assay [5], -6.85%; in assay [6], -5.15%.
Regarding `O=C(/C=C(\Cl)c1ccc2c(c1)OCO2)OC/C=C\c1ccc2c(c1)OCO2`, the growth inhibition in assay [1] was 30.9%; in assay [2], 9.55%; in assay [3], 25.1%; in assay [4], 20.3%; in assay [5], -7.4%; in assay [6], 19.2%.
On to `O=C(O)/C=C\CCCCC(=O)O`, for which the growth inhibition in assay [1] was 35.4%; in assay [2], 0.95%; in assay [3], 15.1%; in assay [4], 6.75%; in assay [5], 13.8%; in assay [6] it was 37.5%.
As for `CCC(=O)OC1C(OC2C(C)C(OC3CC(C)(OC)C(O)C(C)O3)C(C)C(=O)OC(CC)C(C)(O)C(O)C(C)C(=O)C(C)CC2(C)O)OC(C)CC1N(C)C` (stereo not given), the growth inhibition in assay [1] is -18.1%; in assay [2], -28.1%; in assay [3] it was -31.2%; in assay [4] it was 5.7%; in assay [5] it was -3%; in assay [6] it was -76.8%.
Consider `CCOC(=O)c1ccc(NC(=O)Sc2ccccc2C)cc1`, for which the growth inhibition was 5.55% in assay [1]; 12.9% in assay [2]; 11.3% in assay [3]; 7.5% in assay [4]; 28% in assay [5]; 13.6% in assay [6].
Turning to `O=C(Nc1ccccc1)Nc1cc(C(F)(F)F)ccc1Cl`, the growth inhibition in assay [1] was 36%; in assay [2], 18.6%; in assay [3], 4.15%; in assay [4], -10.2%; in assay [5] it was 2.95%; in assay [6], -17.1%.
As to `Cc1nc2nn(C)cc2c(=O)n1/N=C/c1ccccc1`, the growth inhibition in assay [1] was -18.8%; in assay [2] it was -35.5%; in assay [3], -50.1%; in assay [4] it was -5.9%; in assay [5], -4.15%; in assay [6], -37.4%.
Take `O=C(O)C(O)(O)C(O)(O)C(=O)O`: the growth inhibition in assay [1] is 6.35%; in assay [2] it was -22.6%; in assay [3] it was -4%; in assay [4], 4.85%; in assay [5] it was -5.85%; in assay [6], -10.4%.
Take `COC(=O)C(C)c1cccc2ccc3ccccc3c12` (stereo not given): the growth inhibition in assay [1] was 16.3%; in assay [2], -11.7%; in assay [3], 16.2%; in assay [4], 9.55%; in assay [5] it was 15.2%; in assay [6], 23.4%.
Turning to `C/C(=N/Nc1ccc([N+](=O)[O-])cc1[N+](=O)[O-])c1ccc(Sc2ccc(/C(C)=N/Nc3ccc([N+](=O)[O-])cc3[N+](=O)[O-])cc2)cc1`, the growth inhibition was -13.2% in assay [1]; -21.1% in assay [2]; -10.3% in assay [3]; -19.4% in assay [4]; -14.9% in assay [5]; -23.4% in assay [6].
Turning to `C=C1C(=O)[C@@]23CC[C@@H]4[C@@]5(C)CCC[C@@]4(OC5=O)[C@@]2(C)CC[C@@H]1C3`, the growth inhibition in assay [1] is 92.1% (active); in assay [2], 93.7% (active); in assay [3] it was 93.8% (active); in assay [4] it was 89.3% (active); in assay [5], 93.3% (active); in assay [6] it was 92.3% (active).
As for `Cc1ccc(/C(O)=C/C(=O)C(=O)NC23CC4CC(CC(C4)C2)C3)cc1`, the growth inhibition in assay [1] was 36.9%; in assay [2], 15.3%; in assay [3], 32.4%; in assay [4] it was 24.9%; in assay [5] it was 15.8%; in assay [6] it was 23.4%.
For `Cc1csc(NC(=O)C2C3CCC(O3)C2C(=O)O)n1` (stereo not given), the growth inhibition is 22.1% in assay [1]; -11.2% in assay [2]; -6.5% in assay [3]; 10.4% in assay [4]; -4.95% in assay [5]; -12.6% in assay [6].
For the compound `CNC(CC(=O)O)C(=O)O` (stereo not given), the growth inhibition was -0.4% in assay [1]; -3.95% in assay [2]; -14.6% in assay [3]; -15.1% in assay [4]; 2.5% in assay [5]; -3.05% in assay [6].
